PubChem BioAssay (NCATS)
Unmarked numbers belong to inactive results. Results filed as inconclusive are left out. A call without a number means that no potency is given here. Active and inactive are the calls of the source. Calls follow the shape of the dose curve; as a rule, active = well fitted curve in the direction sought with a large enough effect; inconclusive = small, poorly fitted or top-dose-only effect, or another doubt; inactive = no such curve, though single readings can be large; an effect the other way counts as inactive or inconclusive. *1 amine or outer side, *2 acyl side, *3 side chain or, on linkers, in order; H or OH if unused. Where a SMILES comes first, the peptide text is derived from it. Bridges are numbered along the chain shown (N, C = ends). X6 = O=C(CCC[*:2])[*:1]

Experiments:
[1] = target: Glutathione peroxidase 1 (Homo sapiens) (UniProt P07203); assay: Primary qHTS Assay for Inhibitors of Recombinant Selenoprotein Glutathione Peroxidase 1 (GPX1) (AID 1845191); also: nearly all actives have a fitted effect of over 65% in size; also: potency is read from the fitted curve at half-maximal effect
Outline: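 10 nM GPX1 + cpd, 30 min RT; start w/ 1 mM GSH, 0.5 mM cumene hydroperoxide, 0.5 mM NADPH, 100 nM GR, 0.01% BSA; buffer 50 mM Tris-HCl pH 7.5, 2 mM EDTA, 150 mM NaCl; Fl 340/450, 0 & 15 min.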

[2] = target: Luciferin 4-monooxygenase (Photinus pyralis) (UniProt P08659); assay: Primary firefly luciferase (FLuc) qHTS assay for identification of artifact compounds. (AID 1845220); also: nearly all actives have a fitted effect of over 60% in size
Outline: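 FLuc 10 nM; luciferin 10 uM; ATP 10 uM; Tris-acetate pH 7.6, Mg-acetate 10 mM; 15 min RT preincubation; 5 min reaction; luminescence.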

[3] = Primary fluorescence-based thiol-reactive (MSTI) qHTS assay for identification of artifact compounds. (AID 1845221); also: nearly all actives have a fitted effect of over 65% in size; also: potency is read from the fitted curve at half-maximal effect;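 as to activity change, negative = thiol reactive: series mostly up to about 54 µM; thiol-reactive compounds lower the probe fluorescence signal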
Outline: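 One-hour, room-temperature, dark incubation of compound with 4 uM MSTI in PBS (pH 7.4, 2% DMSO) precedes a fluorescence read at 525 nm excitation, 598 nm emission; Hill-equation fitting yields concentration-response values.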

[4] = test system: Nanoluciferase (engineered Oplophorus gracilirostris luciferase); assay: Primary Nanoluciferase (NLuc) qHTS assay for identification of artifact compounds. (AID 1845222);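 also: NLuc secreted into diluted conditioned medium of S16 cells; series mostly up to about 54 µM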
Outline: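 NLuc from S16 cell medium (1:55) plus test compounds, 15 min, room temperature. Luminescence after Nano-Glo (1:100) addition, 5 min.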

[5] = Primary redox qHTS assay for identification of artifact compounds. (AID 1845223)
Outline: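 Amplex Red (25 uM) and HRP (250 mU/mL) in HBSS, with compounds for 15 min, then 250 uM DTT for 30 min, room temperature, dark. Fluorescence 525/598 nm read; normalized to DMSO and 10 uM DA3003; Hill fit.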

Glutathione peroxidase 1 (Homo sapiens), sequence (P07203 whole entry, looked up): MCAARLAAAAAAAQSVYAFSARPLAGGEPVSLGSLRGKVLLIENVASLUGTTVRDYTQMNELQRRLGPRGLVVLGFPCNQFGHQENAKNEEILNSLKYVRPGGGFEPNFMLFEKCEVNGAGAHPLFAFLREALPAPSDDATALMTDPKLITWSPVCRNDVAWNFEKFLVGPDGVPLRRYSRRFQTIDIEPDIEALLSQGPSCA

Which Potency [1] does the source give for `CC(=C/C(=O)O)/C=C/[C@]1(O)[C@@]2(C)CO[C@]1(C)C[C@H](O[C@@H]1O[C@H](CO)[C@@H](O)[C@H](O)[C@H]1O)C2` here?
Its Potency is “inactive”.

And the Potency [2]?
The Potency was “inactive”.

And the Potency [3]?
Its Potency is 9.22 µM (active).

And the Potency [4]?
The Potency was “inactive”.

And the Potency [5]?
The Potency was “inactive”.

For `CC1=C2C(=O)O[C@@H](c3ccoc3)[C@]2(C)CCC1`, which Potency [1] is on record?
The Potency was “inactive”.

What about the Potency [2] of the same compound?
The Potency was “inactive”.

What about the Potency [3] of the same compound?
The Potency was “inactive”.

And the Potency [4]?
The Potency was “inactive”.

And the Potency [5]?
Its Potency is “inactive”.

For `COc1cccc(-c2ccc([C@@H](Oc3cc(-c4ccc(C[C@H](N)C(=O)O)cc4)nc(N)n3)C(F)(F)F)cc2)c1`, which Potency [1] is on record?
Its Potency is “inactive”.

What about the Potency [2] of the same compound?
The Potency was “inactive”.

And the Potency [3]?
Its Potency is “inactive”.

And the Potency [4]?
Its Potency is “inactive”.

And the Potency [5]?
Its Potency is “inactive”.

Which results are given for `C/C=C/C=C/C=C/C(=O)O[C@@H]1C=C(CO)C(O)(C(=O)O)[C@@]2(C)CCCC(C)(C)[C@H]12` (some centres not stated)?
Potency [1]: inactive; Potency [2]: inactive; Potency [3]: inactive; Potency [4]: inactive

Which activity, negative = inhibition [1] does the source give for `CNC(=O)[C@H]1O[C@@H](n2cnc3c(NCc4ccc(N)c(I)c4)ncnc32)[C@H](O)[C@@H]1O` here?
The activity, negative = inhibition was 3.67% [at 9.52 µM].

What about the outcome [2] of the same compound?
The outcome was “inactive [at 11.6 µM]”.

What about the activity change, negative = thiol reactive [3] of the same compound?
The activity change, negative = thiol reactive was 20.2% [at 11.5 µM].

And the activity, negative = inhibition [4]?
Its activity, negative = inhibition is -0.867% [at 11.6 µM].

And the redox activity (% of DA3003) [5]?
Its redox activity (% of DA3003) is 1.11% [at 11.5 µM].

For `C=CC(C)(O)CO[C@@H]1O[C@H](CO)[C@@H](O)[C@H](O)[C@H]1O` (some centres not stated), which Potency [1] is on record?
The Potency was “inactive”.

And the Potency [2]?
Its Potency is “inactive”.

And the Potency [4]?
Its Potency is “inactive”.

What about the Potency [5] of the same compound?
Its Potency is “inactive”.

With `CCC(=O)O[C@]1(C(=O)CCl)[C@@H](C)C[C@H]2[C@@H]3C[C@H](F)C4=CC(=O)C=C[C@]4(C)[C@@]3(F)[C@@H](O)C[C@@]21C` as the compound, how does the Potency [1] read?
The Potency was “inactive”.

What about the Potency [2] of the same compound?
The Potency was “inactive”.

What about the Potency [3] of the same compound?
Its Potency is “inactive”.

What about the Potency [4] of the same compound?
The Potency was “inactive”.

What about the Potency [5] of the same compound?
The Potency was “inactive”.

What does the source list for `C=C(C)C(C)C1OC23CC4(CO2)C(CCC2C5(C)CCC(OC6OCC(O)C(OC7OC(CO)C(O)C(OC8OCC(O)C(O)C8O)C7O)C6OC6OC(CO)C(O)C6O)C(C)(C)C5CCC24C)C3C(C)(O)C1OC(C)=O` (configuration not stated)?
Potency [1]: inactive; outcome [2]: inactive [at 11.6 µM]; activity change, negative = thiol reactive [3]: 644% [at 11.5 µM]; activity, negative = inhibition [4]: 3.65% [at 11.6 µM]; redox activity (% of DA3003) [5]: 8.02% [at 11.5 µM]

Which results are given for `CCC[C@@H]1C[C@@H](C(=O)N[C@@H]([C@H]2O[C@H](SC)[C@H](OP(=O)(O)O)[C@@H](O)[C@H]2O)[C@H](C)Cl)N(C)C1`?
Potency [1]: inactive; Potency [2]: inactive; Potency [3]: inactive; Potency [4]: inactive; Potency [5]: inactive

With `N#Cc1ccc2[nH]c(O)c(-c3ccc(CN4CCOCC4)cn3)c2c1` as the compound, how does the Potency [1] read?
The Potency was “inactive”.

What about the Potency [2] of the same compound?
The Potency was “inactive”.

What about the Potency [4] of the same compound?
The Potency was “inactive”.

And the Potency [5]?
Its Potency is “inactive”.

For `CC[C@H](C)[C@@H]1NC(=O)[C@H](Cc2ccc(OC)cc2)NC(=O)CCCSC[C@@H](C(=O)N2CCC[C@H]2C(=O)N[C@@H](CC(C)C)C(=O)NCC(N)=O)NC(=O)[C@H](CC(N)=O)NC(=O)[C@H](CCC(N)=O)NC1=O` (Y(Me)IQNCPLG-NH2; linker N-5 via X6), which Potency [1] is on record?
Its Potency is “inactive”.

What about the Potency [2] of the same compound?
The Potency was “inactive”.

What about the Potency [3] of the same compound?
The Potency was “inactive”.

What about the Potency [4] of the same compound?
The Potency was “inactive”.

Which Potency [1] does the source give for `NCc1c[nH]c(=S)n1C1CCc2c(F)cc(F)cc2C1` (configuration not stated) here?
The Potency was 22.7 µM (active).

And the Potency [2]?
The Potency was “inactive”.

What about the Potency [4] of the same compound?
Its Potency is “inactive”.

For `C1CCN2CC3C[C@@H](CN4CCCC[C@@H]34)[C@H]2C1`, which Potency [1] is on record?
Its Potency is “inactive”.

And the Potency [2]?
Its Potency is “inactive”.

And the Potency [3]?
The Potency was “inactive”.

And the Potency [4]?
The Potency was “inactive”.

What about the Potency [5] of the same compound?
Its Potency is “inactive”.

Which Potency [1] does the source give for `C#C[C@]1(O)CC[C@H]2[C@@H]3CCC4=C/C(=N/O)CC[C@@H]4[C@H]3CC[C@@]21CC` here?
The Potency was “inactive”.

What about the Potency [2] of the same compound?
The Potency was “inactive”.

What about the Potency [3] of the same compound?
Its Potency is “inactive”.

What about the Potency [4] of the same compound?
Its Potency is “inactive”.

And the Potency [5]?
Its Potency is “inactive”.

With `C[C@@H]1CC[C@]2(C(=O)O)CC[C@]3(C)C(=CCC4[C@]5(C)C(CC[C@]43C)C(C)(C)[C@@H](O)[C@H](O)[C@@H]5O)C2[C@]1(C)O` (some centres not stated) as the compound, how does the Potency [1] read?
The Potency was “inactive”.

And the Potency [2]?
The Potency was “inactive”.

And the Potency [3]?
Its Potency is “inactive”.

What about the Potency [4] of the same compound?
The Potency was “inactive”.

What about the Potency [5] of the same compound?
The Potency was “inactive”.

With `NC(=O)c1cccc(-c2cc(O)cc(OC(=O)NC3CCCCC3)c2)c1` as the compound, how does the Potency [1] read?
Its Potency is “inactive”.

And the Potency [2]?
The Potency was “inactive”.

What about the Potency [3] of the same compound?
The Potency was “inactive”.

And the Potency [4]?
Its Potency is “inactive”.

Which results are given for `CCOC(=O)[C@H](CCc1ccccc1)CC1(C(=O)N[C@H]2CCc3ccccc3N(CC(=O)O)C2=O)CCCC1`?
Potency [1]: inactive; Potency [2]: inactive; Potency [3]: inactive; Potency [4]: inactive; Potency [5]: inactive

For `CC(=O)OC1C=C(C(=O)O)C2(CO)CCC(C)C(C)(CCc3ccoc3)C2C1` (configuration not stated), which Potency [1] is on record?
The Potency was “inactive”.

What about the Potency [2] of the same compound?
Its Potency is “inactive”.

And the Potency [3]?
Its Potency is “inactive”.

What about the Potency [4] of the same compound?
Its Potency is “inactive”.

Which Potency [1] does the source give for `CC1(C)CC[C@]2(C(=O)O)CC[C@]3(C)C(=CCC4[C@@]5(C)CC[C@H](O[C@@H]6O[C@H](C(=O)O)[C@@H](O)[C@H](O)[C@H]6O)C(C)(CO)C5CC[C@]43C)C2C1` (some centres not stated) here?
The Potency was “inactive”.

And the Potency [2]?
The Potency was “inactive”.

And the Potency [3]?
Its Potency is “inactive”.

What about the Potency [4] of the same compound?
The Potency was “inactive”.

What about the Potency [5] of the same compound?
Its Potency is “inactive”.
